# Assay results reported in ChEMBL document CHEMBL3988442, “University of Dundee, Small-Polar-MMV Screening Library” (2021).
# For part of these data: Entries with a potency or affinity are not part of this list.
# Key:
# Design in all cases: scale not given: direction of the effect not stated beside the values
# [1] = target: Protein translocase subunit SecA (Escherichia coli (strain K12)) (UniProt P10408); test: Assay to Identify E. coli SecA ATPase Inhibitors; type: functional; conditions: 30 µM
# Sequence of Protein translocase subunit SecA (Escherichia coli (strain K12)) (P10408 whole entry): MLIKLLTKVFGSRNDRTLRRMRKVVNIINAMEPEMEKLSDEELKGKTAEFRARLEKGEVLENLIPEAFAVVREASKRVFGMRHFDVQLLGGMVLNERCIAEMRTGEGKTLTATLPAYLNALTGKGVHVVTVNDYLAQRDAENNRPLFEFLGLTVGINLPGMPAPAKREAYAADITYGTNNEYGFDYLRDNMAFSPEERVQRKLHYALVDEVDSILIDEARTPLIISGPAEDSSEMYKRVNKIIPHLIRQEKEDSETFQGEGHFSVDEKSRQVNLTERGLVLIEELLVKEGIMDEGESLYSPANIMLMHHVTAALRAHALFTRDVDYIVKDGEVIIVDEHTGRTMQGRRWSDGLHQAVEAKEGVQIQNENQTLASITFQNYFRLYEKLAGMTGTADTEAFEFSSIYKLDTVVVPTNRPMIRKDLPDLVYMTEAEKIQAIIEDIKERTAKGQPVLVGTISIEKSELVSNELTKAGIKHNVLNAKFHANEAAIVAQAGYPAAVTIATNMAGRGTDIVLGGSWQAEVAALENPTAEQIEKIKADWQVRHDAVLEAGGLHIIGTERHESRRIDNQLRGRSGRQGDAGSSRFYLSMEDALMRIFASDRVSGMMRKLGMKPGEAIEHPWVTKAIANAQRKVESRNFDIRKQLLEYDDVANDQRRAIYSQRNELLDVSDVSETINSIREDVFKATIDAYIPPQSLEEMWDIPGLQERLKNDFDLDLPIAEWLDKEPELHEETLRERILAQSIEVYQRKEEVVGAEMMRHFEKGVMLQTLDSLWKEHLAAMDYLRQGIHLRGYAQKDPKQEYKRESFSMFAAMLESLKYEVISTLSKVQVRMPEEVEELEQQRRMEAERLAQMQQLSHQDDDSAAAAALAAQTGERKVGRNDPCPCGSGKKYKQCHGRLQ
# [2] = target: T1, Ubiquitin-activating enzyme e1, putative (Leishmania donovani (strain BPK282A1)) (UniProt E9BSI1); test: Leishmania donovani Ubiquitin Activating Enzyme (LdE1); type: functional; conditions: 30 µM
# T1 sequence (whole entry): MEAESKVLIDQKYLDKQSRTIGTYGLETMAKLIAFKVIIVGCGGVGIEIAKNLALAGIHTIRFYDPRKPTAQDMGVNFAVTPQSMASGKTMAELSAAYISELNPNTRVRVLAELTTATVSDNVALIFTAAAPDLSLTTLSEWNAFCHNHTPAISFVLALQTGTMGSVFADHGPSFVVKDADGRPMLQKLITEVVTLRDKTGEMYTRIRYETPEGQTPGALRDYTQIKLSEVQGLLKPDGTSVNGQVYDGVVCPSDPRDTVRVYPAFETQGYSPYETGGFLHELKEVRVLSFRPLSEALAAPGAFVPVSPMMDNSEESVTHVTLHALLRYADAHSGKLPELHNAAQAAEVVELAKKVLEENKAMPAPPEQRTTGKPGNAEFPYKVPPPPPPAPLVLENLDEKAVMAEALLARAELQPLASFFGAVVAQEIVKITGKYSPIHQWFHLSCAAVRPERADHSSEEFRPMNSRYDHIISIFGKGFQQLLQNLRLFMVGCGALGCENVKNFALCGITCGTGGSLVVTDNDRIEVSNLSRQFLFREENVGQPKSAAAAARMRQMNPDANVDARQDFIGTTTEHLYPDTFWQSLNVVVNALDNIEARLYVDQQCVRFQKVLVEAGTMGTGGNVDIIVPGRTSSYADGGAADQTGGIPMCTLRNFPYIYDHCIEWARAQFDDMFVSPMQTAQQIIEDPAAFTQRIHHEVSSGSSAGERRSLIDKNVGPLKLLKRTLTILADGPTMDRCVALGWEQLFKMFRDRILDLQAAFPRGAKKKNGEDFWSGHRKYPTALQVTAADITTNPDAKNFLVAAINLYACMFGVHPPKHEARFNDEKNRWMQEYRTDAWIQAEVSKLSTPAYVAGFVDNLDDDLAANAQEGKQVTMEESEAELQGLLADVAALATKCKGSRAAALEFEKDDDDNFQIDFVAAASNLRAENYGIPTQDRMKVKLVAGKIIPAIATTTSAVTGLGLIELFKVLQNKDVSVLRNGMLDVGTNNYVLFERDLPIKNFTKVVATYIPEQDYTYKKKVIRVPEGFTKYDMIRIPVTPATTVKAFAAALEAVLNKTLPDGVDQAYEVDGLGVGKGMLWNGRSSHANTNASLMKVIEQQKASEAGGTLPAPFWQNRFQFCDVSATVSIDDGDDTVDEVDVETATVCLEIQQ
# [3] = target: Sialic acid-binding Ig-like lectin 9 (Homo sapiens) (UniProt Q9Y336); test: Hs-Siglec9 ALPHAscreen SOP 20170721; conditions: 10 µM
# Sequence of Sialic acid-binding Ig-like lectin 9 (Homo sapiens) (Q9Y336 whole entry): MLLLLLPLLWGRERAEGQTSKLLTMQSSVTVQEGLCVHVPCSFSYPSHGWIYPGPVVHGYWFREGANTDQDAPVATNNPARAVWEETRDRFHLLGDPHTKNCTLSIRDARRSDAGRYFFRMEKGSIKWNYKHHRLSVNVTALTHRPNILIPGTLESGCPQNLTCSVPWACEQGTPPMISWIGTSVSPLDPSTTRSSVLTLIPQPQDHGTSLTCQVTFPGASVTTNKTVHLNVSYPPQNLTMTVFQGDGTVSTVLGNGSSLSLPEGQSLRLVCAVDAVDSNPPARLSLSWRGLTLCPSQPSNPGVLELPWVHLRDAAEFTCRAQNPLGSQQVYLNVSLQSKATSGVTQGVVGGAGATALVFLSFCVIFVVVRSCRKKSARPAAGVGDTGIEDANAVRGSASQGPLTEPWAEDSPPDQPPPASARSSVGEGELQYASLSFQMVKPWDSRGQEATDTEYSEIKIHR
# [4] = test system: Trypanosoma cruzi; test: Trypanosoma cruzi phosphomannomutase and mannose-1-phosphate guanylyltransferase assay; type: functional; conditions: 10 µM
# [5] = target: T2, Arginase-2, mitochondrial (Homo sapiens) (UniProt P78540); test: in vitro enzyme assay to detect the production of urea directly proportional to the activity of Arginase II; type: functional; conditions: 33.3 µM; note: in the data most compounds retested in dose-response had high values
# T2 sequence (whole entry): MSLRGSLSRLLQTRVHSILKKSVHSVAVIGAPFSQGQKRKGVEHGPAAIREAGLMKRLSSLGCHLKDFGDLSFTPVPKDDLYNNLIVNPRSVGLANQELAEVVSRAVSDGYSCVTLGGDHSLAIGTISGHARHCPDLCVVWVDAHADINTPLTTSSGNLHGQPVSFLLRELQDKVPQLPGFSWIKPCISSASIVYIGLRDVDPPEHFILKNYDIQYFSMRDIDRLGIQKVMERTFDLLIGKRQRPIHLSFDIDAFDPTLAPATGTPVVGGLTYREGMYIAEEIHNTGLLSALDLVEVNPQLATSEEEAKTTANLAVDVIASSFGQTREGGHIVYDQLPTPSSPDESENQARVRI
# [6] = target: T3, Proteasome subunit beta (Trypanosoma cruzi) (UniProt O96673); test: Trypanosoma cruzi proteasome chymotrypsin-like activity (TcProtChymo) assay.; note: in the data most compounds retested in dose-response had high values; type: functional; conditions: 9.37 µM
# T3 sequence (whole entry): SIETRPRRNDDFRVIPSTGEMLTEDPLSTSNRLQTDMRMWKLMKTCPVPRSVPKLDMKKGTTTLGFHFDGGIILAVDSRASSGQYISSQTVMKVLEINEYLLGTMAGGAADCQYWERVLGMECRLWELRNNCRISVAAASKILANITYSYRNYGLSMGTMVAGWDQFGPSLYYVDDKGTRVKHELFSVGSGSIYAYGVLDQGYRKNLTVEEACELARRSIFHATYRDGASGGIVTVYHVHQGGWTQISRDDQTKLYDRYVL
# [7] = species on record: Homo sapiens; test: To identify inhibition of the IFN signalling (Jak-Stat) pathway via expression of an eGFP reporter gene under the control of an IFN-stimulated response element (ISRE) containing MxA promoter.; type: functional; conditions: 30 µM
# [8] = target: T4, Tyrosyl-tRNA synthetase, putative (Trypanosoma cruzi (strain CL Brener)) (UniProt Q4DSP6); test: Trypanosoma cruzi tyrosyl tRNA synthetase (TcYRS) _High Tyrosine SOP; type: functional; conditions: 30 µM; note: in the data most compounds retested in dose-response had high values
# T4 sequence (whole entry): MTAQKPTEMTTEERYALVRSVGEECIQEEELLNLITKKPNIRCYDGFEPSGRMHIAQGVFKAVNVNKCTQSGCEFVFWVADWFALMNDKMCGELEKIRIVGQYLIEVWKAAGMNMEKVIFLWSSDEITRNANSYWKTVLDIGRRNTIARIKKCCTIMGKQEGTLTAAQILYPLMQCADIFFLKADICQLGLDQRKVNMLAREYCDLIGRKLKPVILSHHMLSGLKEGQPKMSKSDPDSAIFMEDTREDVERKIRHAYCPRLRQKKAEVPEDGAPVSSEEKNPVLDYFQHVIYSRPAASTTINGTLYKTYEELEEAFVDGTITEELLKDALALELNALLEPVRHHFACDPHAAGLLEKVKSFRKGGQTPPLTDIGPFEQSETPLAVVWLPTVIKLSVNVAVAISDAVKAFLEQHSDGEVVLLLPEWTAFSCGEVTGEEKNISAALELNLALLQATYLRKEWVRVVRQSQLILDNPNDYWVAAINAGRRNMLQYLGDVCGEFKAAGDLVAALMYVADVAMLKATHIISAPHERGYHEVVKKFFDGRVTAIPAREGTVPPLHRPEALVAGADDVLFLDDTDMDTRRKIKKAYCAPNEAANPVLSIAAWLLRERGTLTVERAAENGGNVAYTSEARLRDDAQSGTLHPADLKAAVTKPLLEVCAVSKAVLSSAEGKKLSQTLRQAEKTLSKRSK
# [9] = target: T4, Tyrosyl-tRNA synthetase, putative (Trypanosoma cruzi (strain CL Brener)); test: Trypanosoma cruzi tyrosyl tRNA synthetase (TcYRS) SOP; type: functional; conditions: 30 µM
# [10] = target: Chromo domain-containing protein 1 (Saccharomyces cerevisiae (strain ATCC 204508 / S288c) (Baker's yeast)) (UniProt P32657); test: ScCHD-1 Enzyme Inhibition Assay; type: functional; conditions: 30 µM; note: in the data most compounds retested in dose-response had high values
# Sequence of Chromo domain-containing protein 1 (Saccharomyces cerevisiae (strain ATCC 204508 / S288c) (Baker's yeast)) (P32657 whole entry, the tested form may be a part): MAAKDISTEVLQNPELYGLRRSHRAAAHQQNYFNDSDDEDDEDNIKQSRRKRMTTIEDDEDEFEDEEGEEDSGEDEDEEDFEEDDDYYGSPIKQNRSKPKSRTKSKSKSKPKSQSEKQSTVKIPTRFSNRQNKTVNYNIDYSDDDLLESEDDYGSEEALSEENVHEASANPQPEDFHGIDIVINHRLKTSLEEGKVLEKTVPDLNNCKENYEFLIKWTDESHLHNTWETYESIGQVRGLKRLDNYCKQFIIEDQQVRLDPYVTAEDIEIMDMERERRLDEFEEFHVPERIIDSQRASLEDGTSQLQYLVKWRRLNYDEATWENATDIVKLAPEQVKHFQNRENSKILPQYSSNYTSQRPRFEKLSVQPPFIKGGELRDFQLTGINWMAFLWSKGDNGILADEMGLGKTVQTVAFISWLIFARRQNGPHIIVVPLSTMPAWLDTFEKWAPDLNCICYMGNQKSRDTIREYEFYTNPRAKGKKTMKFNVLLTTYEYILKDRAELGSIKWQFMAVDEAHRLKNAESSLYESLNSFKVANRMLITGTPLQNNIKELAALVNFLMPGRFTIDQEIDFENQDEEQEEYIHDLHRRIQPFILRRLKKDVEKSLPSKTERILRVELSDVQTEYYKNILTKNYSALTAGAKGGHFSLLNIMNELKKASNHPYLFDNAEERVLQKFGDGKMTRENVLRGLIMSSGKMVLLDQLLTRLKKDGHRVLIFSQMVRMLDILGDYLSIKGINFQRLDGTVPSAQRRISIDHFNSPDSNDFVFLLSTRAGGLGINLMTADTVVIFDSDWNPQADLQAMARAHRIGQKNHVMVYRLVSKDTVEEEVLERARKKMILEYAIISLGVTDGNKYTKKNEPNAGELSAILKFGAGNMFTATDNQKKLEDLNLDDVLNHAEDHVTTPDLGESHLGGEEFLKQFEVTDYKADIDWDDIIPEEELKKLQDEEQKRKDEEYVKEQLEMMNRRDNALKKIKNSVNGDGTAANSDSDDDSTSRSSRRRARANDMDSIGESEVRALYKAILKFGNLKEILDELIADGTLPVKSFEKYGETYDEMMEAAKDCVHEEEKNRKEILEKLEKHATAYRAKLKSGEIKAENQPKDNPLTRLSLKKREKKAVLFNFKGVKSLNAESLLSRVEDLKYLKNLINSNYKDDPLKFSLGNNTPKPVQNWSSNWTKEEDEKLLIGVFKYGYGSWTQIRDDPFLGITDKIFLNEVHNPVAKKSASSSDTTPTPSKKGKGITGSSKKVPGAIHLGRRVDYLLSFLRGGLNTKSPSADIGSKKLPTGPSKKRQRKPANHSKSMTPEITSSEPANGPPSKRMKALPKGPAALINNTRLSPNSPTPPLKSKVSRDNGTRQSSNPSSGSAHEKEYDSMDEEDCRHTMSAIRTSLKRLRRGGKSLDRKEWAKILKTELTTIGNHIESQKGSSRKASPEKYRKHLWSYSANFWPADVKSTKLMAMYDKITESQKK
Compound,Percent Effect [1] [%],Percent Effect [2] [%],Percent Effect [3] [%],Percent Effect [4] [%],Percent Effect [5] [%],Percent Effect [6] [%],Percent Effect [7] [%],Percent Effect [8] [%],Percent Effect [9] [%],Percent Effect [10] [%]
CCn1ccnc1CN1CCCN(C(=O)c2cccn2C)CC1,-5.36,12.8,-19.1,14,-2.46,8.79,4.83,2.39,20.5,31.3
COc1ccc(CN2CCN(C(C)c3nc(C4CC4)no3)CC2)cc1 (stereo not given),-1.5,12.8,2.49,3.29,-9.43,7.76,26.9,3.35,10.8,-7.9
O=S(=O)(NCCN1CCCCC1Cn1cncn1)c1ccccc1 (stereo not given),-1.12,0,6.15,1.68,7.99,-5.61,-18.3,1.96,9.41,-1.75
Cc1cc(C)n(CC2CCCCN2C(=O)c2ccc3nncn3c2)n1 (stereo not given),-7.43,8,0.804,2.01,-1.77,8.06,6.43,5.79,10.3,-4.66
CS(=O)(=O)Cc1cccc(C(=O)N2CCCC(n3cccn3)C2)c1 (stereo not given),-3.02,2.56,-5.84,-5.92,-1.23,4.69,24.6,2.39,1.21,-5.08
CCc1ccc(NC(=O)C2OC(c3cccs3)=NN2C(C)=O)cc1 (stereo not given),-5.81,12,-5.11,3.94,-0.443,19.2,14.4,1.06,10,-26.1
Cc1ncsc1C(=O)N(Cc1cccnc1)C1CC1,-0.351,2.56,10,5.92,4.1,-1.45,16.3,1.44,8.43,-2.14
CCn1ncc(Br)c1CN(C)S(=O)(=O)c1ccc(C)cc1,0.567,6.67,-0.565,3.35,6.2,15.3,14,4.23,10,-22
O=C1CC(c2ccsc2)c2sc(C(=O)O)c(-c3ccccc3)c2N1 (stereo not given),-4.21,8.11,8.19,5.92,21.3,21.9,11.7,4.79,12.2,33.2
CCN1CCO[C@]2(CCC[C@H]2COCc2csc(C)n2)C1,-5.1,-1.3,11,-0.292,-7.29,3.27,-2.57,3.68,5.13,-0.161
CC(C)c1nnc2n1CCN(C(=O)c1cccc(C(F)(F)F)c1)C2,-5.89,18.7,10,2.81,1.33,6.19,7.24,6.84,15.4,-7.15
CS(=O)(=O)c1cccc(C(N)c2ccc(F)c(F)c2)c1 (stereo not given),-6.37,5.33,1.99,-2.81,-2.66,4.16,23.5,7.89,15.4,-9.26
